Each structure is given as a SMILES string. Several values for one entry are separate records, joined by “and”; a condition that tells them apart may be missing. Equal values may be shown once. About 83,000 compounds went through this panel and 20% of them were active in at least one assay; those are over-represented in the sample as a whole.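 Negative percent growth values reflect cell death: -40 means 40% of the cells present at the start died, and -100 means all died.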 Some compounds were tested as several samples or in several runs, with calls that do not always agree. Activity calls are given as the source filed them. Rule for the calls: active = growth percent below 10; inactive = the rest.

The subject of the test is MDA-MB-468 breast. The test can be described thus: NCI-60 one-dose screen, 48 h (100 = growth as untreated, 0 = no growth, -100 = all killed). Conditions: 10 µM unless noted.
In the case of `O=C1Nc2ccccc2/C1=N/N=C/c1ccsc1`, the growth was 78.3% (inactive).

On to `O=C(Nc1nc2ccccc2s1)c1cc(-c2ccc(F)cc2)n2nc(-c3ccccc3)cc2n1`, for which the growth is 118% (inactive).

Take `O=C1C[C@H](Sc2nc(-c3ccc(F)cc3)cc(C(F)(F)F)n2)[C@H]2CO[C@@H]1O2`: the growth was 71.4% (inactive).

`O=[P@@]1(c2ccccc2)O[C@H](COCc2ccccc2)[C@@H](OCc2ccccc2)[C@H](OCc2ccccc2)[C@H]1O`: the growth was 21.3% (inactive).

Take `Nc1ccccc1Nc1ccccc1`: the growth is 120% (inactive) and 118% (inactive).

As to `CCCCCCc1cc2cc(-c3nc4ccccc4[nH]3)c(=Nc3ccccc3C)oc2cc1O`, the growth was -5.99% (active).

Consider `CC(O)CNC(Cc1ccccc1)c1ccc2c(c1)OCO2` (stereo not given), for which the growth is 101% (inactive).

As for `Cc1ccc(C2CC(c3cccc(Nc4ccncc4)c3)=NN2c2cc(Cl)cc(Cl)c2)cc1` (stereo not given), the growth is -30% (active).

Regarding `CCCCCCCCCCCC(=O)[O][Sn]([CH2]CCC)([CH2]CCC)[CH2]CCC`, the growth was -79.4% (active).

With `O=C1CCc2c(sc3[nH]c(=S)n(Cc4ccccc4)c(=O)c23)C1`, the growth is -3.67% (active).

Turning to `Cc1ccccc1-c1nc(C(Cl)Cl)nc2cc(-c3ccccc3)nn12`, the growth was 52.7% (inactive).

Regarding `NC(N)=N/N=C/CO`, the growth was 107% (inactive).

Take `O=C1/C(=C/c2ccccc2O)C(=S)SN1Cc1ccco1`: the growth was 64.7% (inactive).

In the case of `CC(C)(C)c1nn(-c2ccccc2)c2c1CC1(CN2Cc2ccc3c(c2)OCO3)C(=O)c2ccccc2C1=O`, the growth is 111% (inactive).

For `CC/C=C\C[C@H](O)C/C=C1/C(=O)C=C[C@@H]1C/C=C\CCCC(N)=O`, the growth was -33.1% (active).

Take `CS(=O)(=O)Nc1cc(-c2ccc3ncnc(Nc4ccc(OCc5ccccn5)c(Cl)c4)c3c2)cnc1Cl`: the growth was -55.4% (active).

With `O=C(Nc1ccccc1-c1nc2ccccc2c(=O)[nH]1)c1cc2ccccc2[nH]1`, the growth was 86.9% (inactive).

Consider `CCOC(=O)/C(=C/CC/C(C)=C/CC/C(C)=C/CCc1ccoc1)CC(=O)N1CCCCC1`, for which the growth was 0.246% (active).

Take `Nc1c(C(=O)Nc2c(Cl)cccc2Cl)sc2nc3c(cc12)C(=O)CCC3`: the growth is -3.83% (active).

For the compound `Cn1c(SCC(=O)Nc2ccc(-c3nc4ccc([N+](=O)[O-])cc4[nH]3)cc2)nc2ccccc2c1=O`, the growth is 56.5% (inactive).

Take `CCCCCC(=O)Oc1ccc(/C(=C(/C)Cc2ccc(OC)cc2)c2ccc(OCCCN(C)C)cc2)cc1`: the growth is 56.4% (inactive).

Take `COc1ccc(C2=C(c3cn(C)c4ccccc34)C(=O)OC2)cc1OC`: the growth is 1.23% (active).

Turning to `C=C1C(=O)O[C@H]2[C@H]1CC/C(COC(=O)CCSSCCC(=O)OC/C1=C/CC[C@@]3(C)O[C@H]3[C@H]3OC(=O)C(=C)[C@@H]3CC1)=C\CC[C@@]1(C)O[C@@H]21`, the growth is -54% (active).

Consider `NC(=O)C1(Nc2ccc(Br)cc2)CCCC1`, for which the growth is 101% (inactive).

Turning to `Nc1c(-c2nc3ccc(Br)cc3c(=O)[nH]2)nnn1-c1ccccc1`, the growth was 65.6% (inactive).

As to `O=S(=O)(Nc1ccc(I)cc1Cl)c1ccc(-c2cnc(C3CC3)o2)cc1`, the growth was 20.1% (inactive).

Consider `COC(=O)c1c(C(=O)OC)c2ccc3c4ncccc4ccc3n2c1C(=O)c1ccc(C)cc1`, for which the growth is 79.1% (inactive).

As to `C#CC[C@@H]1C[C@]2(C)[C@H]3CC=C4[C@H]5[C@@H](C)[C@H](C)CC[C@]5(C(=O)NCCCN5CCN(CCCN)CC5)CC[C@@]4(C)[C@]3(C)CC[C@H]2C(C)(C)[C@H]1OC(C)=O`, the growth was -72.9% (active).

As to `CCC(C)(CC)c1ccc(O)c(C)c1`, the growth was 101% (inactive).

In the case of `CC1=C(C(=O)Nc2nc(-c3ccc(Cl)cc3)cs2)[C@H](c2ccc(O)cc2)NC(=O)N1`, the growth is 95% (inactive).

Consider `C/C(=N\NC(N)=S)c1nc2ccc(Cl)cc2[nH]1`, for which the growth was 44.2% (inactive).

In the case of `COc1ccc(-c2nn(-c3cccc(Cl)c3)cc2C2CC(c3ccccc3)=NN2C(C)=O)cc1` (stereo not given), the growth was 80.9% (inactive).

As for `N#Cc1c(-c2ccccc2)cc(-c2ccccc2)n(CCCC(=O)Nc2ccccc2N)c1=O`, the growth was 14.9% (inactive).

As to `CC(C)(O)c1cccc(F)c1`, the growth is 93.8% (inactive).

In the case of `CC(C)OC(=O)Nc1cc(F)ccc1F`, the growth is 92.8% (inactive).

Take `CC1=C(CC(=O)c2cccc([N+](=O)[O-])c2)C(=O)c2ccccc2C1=O`: the growth is -52.5% (active).

Consider `COc1ccc(-c2ncnc3c2ncn3C/C=C/CCl)cc1`, for which the growth is -3.89% (active) and 61.5% (inactive).

For the compound `Clc1cc(Cl)c(Cl)nn1`, the growth was 102% (inactive).

For `COc1ccccc1CNCCCN1C(=O)c2ccc3c4c(ccc(c24)C1=O)C(=O)N(CCCNCCCCNCCCCN)C3=O`, the growth is -47% (active).

`COc1cc(/C=C/C(=O)/C=C/c2cc3ccc(Cl)cc3[nH]c2=O)ccc1O`: the growth is 98.4% (inactive).

(Values after PubChem BioAssay (NCI).)
